Experimental data: PubChem BioAssay (Tox21)
Values without a mark were called inactive. Inconclusive results are not listed. Entries that show only a call come without a potency. Calls of active or inactive are those of the source. Unless noted, the call rests on the fitted dose curve; in most records, active means well fitted curve in the direction sought with a large enough effect in the repeat runs; inconclusive means weak or mixed curves; inactive means no such curve, though single readings can be large; an effect the other way counts as inactive or inconclusive.

Experiments:
[1] = target: Thyrotropin-releasing hormone receptor (Homo sapiens) (UniProt P34981); assay: qHTS assay to identify small molecule agonists of the thyrotropin-releasing hormone receptor (TRHR) signaling pathway (AID 1346891; calls by dose curve; further: series mostly up to about 58 µM)
Procedure, shortened: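 HEK293 cells expressing TRHR plated 18 h at 37 C/5% CO2, calcium dye-loaded 2 h at 37 C, then compound added (agonist mode); kinetic calcium fluorescence read 3 min at 1 s intervals; 15 concentrations in triplicate.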

[2] = Human pregnane X receptor (PXR) small molecule agonists, qHTS cell viability counter screen (AID 1346977); further: nearly all actives have a fitted effect of over 50% in size
Procedure, shortened: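 PXR-Luc HepG2 cells (2,000/well, 5% charcoal-stripped FBS) preincubated 5 hr, then exposed to compounds 24 hr at 37 C. Viability read in the same wells by CellTiter-Fluor fluorescence, reagent added at 23 hr, 1 hr incubation.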

[3] = Caspase-3/7 induction in HepG2 cells by small molecules, qHTS assay (AID 1346978); further: nearly all actives have a fitted effect of over 15% in size
Procedure, shortened: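 Wild-type HepG2 cells, 2,000/well, settled 5 hr at 37 C and 5% CO2, then compound-treated for 17 hr; caspase-3/7 activity read by luminescent Caspase-Glo 3/7 after 30 min at room temperature.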

[4] = Caspase-3/7 induction in CHO-K1 cells by small molecules, qHTS cell viability counter screen (AID 1346979); further: nearly all actives have a fitted effect of over 35% in size
Procedure, shortened: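 Wild-type CHO-K1 cells (1,500/well) treated with compound after 5 h plating; after 16 h at 37C, viability read as CellTiter-Fluor fluorescence following 1 h reagent incubation, in the same wells as the caspase read.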

[5] = Caspase-3/7 induction in CHO-K1 cells by small molecules, qHTS assay (AID 1346980); further: nearly all actives have a fitted effect of over 15% in size
Procedure, shortened: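 Wild-type CHO-K1 cells exposed to compounds for 17hr at 37 C, 5% CO2. Caspase-3/7 activity then measured by Caspase-Glo 3/7 luminescence after 30min at room temperature.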

[6] = Caspase-3/7 induction in HepG2 cells by small molecules, qHTS cell viability counter screen (AID 1346981); further: series mostly up to about 92 µM; nearly all actives have a fitted effect of over 30% in size
Procedure, shortened: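 Cell viability is measured as a cytotoxicity counter screen alongside the Caspase-Glo 3/7 readout in identical wells. Wild-type HepG2 cells are treated with test compounds for 16 hr at 37 C before CellTiter-Fluor addition and a 1-hr incubation.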

[7] = target: Nuclear receptor subfamily 1 group I member 2 (Homo sapiens) (UniProt O75469); assay: Human pregnane X receptor (PXR) small molecule agonists, qHTS assay (AID 1346982); further: nearly all actives have a fitted effect of over 35% in size; further: potency means the concentration at half of the fitted maximal effect
Procedure, shortened: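 Cells: HepG2 stably carrying PXR-Luc. Medium held 5% charcoal-stripped FBS. Compounds in DMSO added after 5 hr plating, incubated 24 hr, then luminescence quantified with ONE-Glo.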

[8] = target: Nuclear receptor subfamily 1 group I member 2 (Rattus norvegicus) (UniProt Q9R1A7); assay: Rat pregnane X receptor (rPXR) activation by small molecules, qHTS assay (AID 1346983); conditions: rPXR luciferase reporter cells, One-Glo luminescence, 24 h; max activation: active compounds read high; further: nearly all actives have a fitted effect of over 20% in size
Procedure, shortened: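 Cell-based rPXR activation assay: rPXR cells, 2,000 per well, rested 5hr at 37 C, then exposed to compounds in DMSO for 24 hr at 37 C. Luciferase activity read by One-Glo luminescence after 30 min at room temperature.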

[9] = target: Nuclear receptor subfamily 1 group I member 2 (Homo sapiens) (UniProt O75469); assay: Human pregnane X receptor (PXR) activation by small molecules, qHTS assay (AID 1346985); further: nearly all actives have a fitted effect of over 40% in size
Procedure, shortened: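 DPX-2 cells (HepG2 co-transfected with a PXR response element and a CYP3A4-promoter luciferase construct) were seeded at 2,000 per well, rested 5 hr at 37C, then exposed to DMSO-dissolved compounds for 24 hr. Activation was read as luciferase luminescence.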

[10] = target: Cytochrome P450 2D6 (Homo sapiens) (UniProt P10635); assay: Cytochrome P450 Family 2 Subfamily D Member 6 (CYP2D6) small molecule antagonists: luciferase reporter qHTS assay (AID 1671196); further: series mostly up to about 120 µM; nearly all actives have a fitted effect of over 50% in size
Procedure, shortened: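 Enzyme and proluciferin substrate were first combined with test chemical for 10 min at room temperature. Adding NADPH regeneration solution started a 1 h reaction, stopped with luciferin detection reagent and read by luminescence 20 min later.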

[11] = target: Cytochrome P450 2C19 (Homo sapiens) (UniProt P33261); assay: Cytochrome P450 Family 2 Subfamily C Member 19 (CYP2C19) small molecule antagonists: luciferase reporter qHTS assay (AID 1671197); further: nearly all actives have a fitted effect of over 65% in size; further: potency means the concentration at half of the fitted maximal effect
Procedure, shortened: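 P450-Glo CYP2C19 system: enzyme-substrate mix with compound 10 min at room temperature, then NADPH regeneration solution, 1 h at 37C. Proluciferin-to-luciferin conversion detected by luminescence after 20 min with detection reagent; ketoconazole as positive control.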

[12] = target: Cytochrome P450 2C9 (Homo sapiens) (UniProt P11712); assay: Cytochrome P450 Family 2 Subfamily C Member 9 (CYP2C9) small molecule antagonists: luciferase reporter qHTS assay (AID 1671198); further: nearly all actives have a fitted effect of over 50% in size; further: potency means the concentration at half of the fitted maximal effect
Procedure, shortened: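 P450-Glo proluciferin substrate with CYP2C9 enzyme; 10 min RT preincubation, then NADPH regeneration 1 h at 37C; luciferin detection reagent 20 min RT, luminescence in relative luminescence units.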

[13] = target: Cytochrome P450 3A4 (Homo sapiens) (UniProt P08684); assay: Cytochrome P450 Family 3 Subfamily A Member 4 (CYP3A4) small molecule antagonists: luciferase reporter qHTS assay (AID 1671201); further: nearly all actives have a fitted effect of over 50% in size; further: potency means the concentration at half of the fitted maximal effect
Procedure, shortened: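 P450-Glo CYP3A4 luminescent assay: compounds preincubated 10 min at room temperature with enzyme and proluciferin substrate, NADPH regeneration added, 1 h room-temperature reaction, stopped with luciferin detection reagent; luminescence read after 20 min. Ketoconazole positive control.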

[14] = target: Cytochrome P450 1A2 (Homo sapiens) (UniProt P05177); assay: Cytochrome P450 Family 1 Subfamily A Member 2 (CYP1A2) small molecule antagonists: luciferase reporter qHTS assay (AID 1671199); further: nearly all actives have a fitted effect of over 50% in size; further: potency means the concentration at half of the fitted maximal effect
Procedure, shortened: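 Compounds were incubated with CYP1A2 and a luminogenic proluciferin substrate for 10 min at room temperature before the reaction was started with NADPH regeneration solution. After 1 h, detection reagent was added and light output, proportional to CYP activity, was recorded.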

[15] = target: Voltage-gated inwardly rectifying potassium channel KCNH2 (Homo sapiens) (UniProt Q12809); assay: Human Ether-a-go-go-Related Gene (hERG) channel small molecule antagonists: fluorescence cell-based qHTS assay (AID 1671200)
Procedure, shortened: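 hERG-U2OS cells plated overnight at 37 C, loaded with FluxOR II dye 1 h at RT in dark; after 10 min, thallium stimulus added. Fluorescence (480/540 nm) read kinetically for 2 min at 1 s intervals.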

Sequence of Cytochrome P450 3A4 (Homo sapiens) (P08684 whole entry, looked up): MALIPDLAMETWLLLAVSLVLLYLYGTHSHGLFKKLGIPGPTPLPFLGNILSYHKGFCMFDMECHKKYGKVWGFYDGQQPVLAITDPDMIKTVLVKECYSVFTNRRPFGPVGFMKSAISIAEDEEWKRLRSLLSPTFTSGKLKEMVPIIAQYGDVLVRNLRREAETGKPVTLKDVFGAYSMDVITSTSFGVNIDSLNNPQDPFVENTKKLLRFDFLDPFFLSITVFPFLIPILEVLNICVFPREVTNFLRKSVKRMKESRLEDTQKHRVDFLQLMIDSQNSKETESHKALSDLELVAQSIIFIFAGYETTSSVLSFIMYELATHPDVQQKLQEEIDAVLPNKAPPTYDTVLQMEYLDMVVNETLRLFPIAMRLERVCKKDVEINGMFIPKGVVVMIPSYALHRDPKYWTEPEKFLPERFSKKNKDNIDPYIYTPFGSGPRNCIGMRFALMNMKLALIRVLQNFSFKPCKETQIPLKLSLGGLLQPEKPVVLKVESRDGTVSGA
Sequence of Cytochrome P450 1A2 (Homo sapiens) (P05177 whole entry, looked up): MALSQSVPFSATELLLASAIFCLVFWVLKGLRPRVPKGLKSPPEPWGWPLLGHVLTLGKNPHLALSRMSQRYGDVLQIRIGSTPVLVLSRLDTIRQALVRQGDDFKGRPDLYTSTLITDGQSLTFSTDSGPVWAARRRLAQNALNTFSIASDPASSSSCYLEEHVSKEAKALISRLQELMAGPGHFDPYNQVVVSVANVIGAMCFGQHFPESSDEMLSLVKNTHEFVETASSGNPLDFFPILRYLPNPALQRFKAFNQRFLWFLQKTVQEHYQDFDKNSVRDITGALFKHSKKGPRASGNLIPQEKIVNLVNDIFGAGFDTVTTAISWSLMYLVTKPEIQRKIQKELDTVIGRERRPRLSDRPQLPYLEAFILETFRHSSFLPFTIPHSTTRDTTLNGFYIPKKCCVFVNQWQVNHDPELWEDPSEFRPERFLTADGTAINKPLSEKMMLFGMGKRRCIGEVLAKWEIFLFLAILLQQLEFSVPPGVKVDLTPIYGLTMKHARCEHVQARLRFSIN
Sequence of Thyrotropin-releasing hormone receptor (Homo sapiens) (P34981 whole entry, looked up): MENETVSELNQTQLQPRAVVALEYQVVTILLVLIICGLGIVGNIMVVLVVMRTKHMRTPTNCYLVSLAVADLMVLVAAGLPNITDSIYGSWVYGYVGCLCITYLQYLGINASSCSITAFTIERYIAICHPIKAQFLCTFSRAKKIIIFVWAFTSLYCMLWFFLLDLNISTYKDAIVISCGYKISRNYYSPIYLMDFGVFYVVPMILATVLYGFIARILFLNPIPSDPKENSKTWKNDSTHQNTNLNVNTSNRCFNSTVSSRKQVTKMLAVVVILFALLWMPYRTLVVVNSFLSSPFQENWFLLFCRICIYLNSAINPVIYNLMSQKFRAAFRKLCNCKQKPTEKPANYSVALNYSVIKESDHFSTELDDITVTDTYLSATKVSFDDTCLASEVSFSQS
Sequence of Cytochrome P450 2D6 (Homo sapiens) (P10635 whole entry, looked up): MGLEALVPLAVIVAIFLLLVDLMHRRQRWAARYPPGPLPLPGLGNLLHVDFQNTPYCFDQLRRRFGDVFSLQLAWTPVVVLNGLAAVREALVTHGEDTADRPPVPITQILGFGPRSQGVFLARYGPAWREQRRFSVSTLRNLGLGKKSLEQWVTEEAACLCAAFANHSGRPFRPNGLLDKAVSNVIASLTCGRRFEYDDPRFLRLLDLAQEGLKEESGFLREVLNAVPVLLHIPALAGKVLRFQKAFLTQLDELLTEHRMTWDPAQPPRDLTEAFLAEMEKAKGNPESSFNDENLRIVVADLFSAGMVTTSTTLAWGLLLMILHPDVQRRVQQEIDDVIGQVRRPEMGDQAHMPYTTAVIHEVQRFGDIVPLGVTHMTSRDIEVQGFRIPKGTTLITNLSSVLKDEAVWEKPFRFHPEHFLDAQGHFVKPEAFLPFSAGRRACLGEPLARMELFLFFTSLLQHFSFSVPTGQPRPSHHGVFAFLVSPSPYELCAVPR
Sequence of Cytochrome P450 2C9 (Homo sapiens) (P11712 whole entry, looked up): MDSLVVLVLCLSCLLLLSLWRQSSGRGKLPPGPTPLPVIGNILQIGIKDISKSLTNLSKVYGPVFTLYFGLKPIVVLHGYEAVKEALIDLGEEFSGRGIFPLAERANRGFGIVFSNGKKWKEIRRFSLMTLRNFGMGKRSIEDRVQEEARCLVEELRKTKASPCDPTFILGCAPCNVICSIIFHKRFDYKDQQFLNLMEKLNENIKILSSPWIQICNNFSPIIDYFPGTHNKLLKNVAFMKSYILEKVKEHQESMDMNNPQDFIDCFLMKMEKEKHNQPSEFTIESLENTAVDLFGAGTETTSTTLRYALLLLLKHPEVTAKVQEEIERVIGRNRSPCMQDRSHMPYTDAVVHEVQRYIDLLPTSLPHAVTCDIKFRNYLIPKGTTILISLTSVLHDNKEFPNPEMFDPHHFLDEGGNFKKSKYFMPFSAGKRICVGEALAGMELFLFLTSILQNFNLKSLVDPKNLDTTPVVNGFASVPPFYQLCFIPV
Sequence of Cytochrome P450 2C19 (Homo sapiens) (P33261 whole entry, looked up): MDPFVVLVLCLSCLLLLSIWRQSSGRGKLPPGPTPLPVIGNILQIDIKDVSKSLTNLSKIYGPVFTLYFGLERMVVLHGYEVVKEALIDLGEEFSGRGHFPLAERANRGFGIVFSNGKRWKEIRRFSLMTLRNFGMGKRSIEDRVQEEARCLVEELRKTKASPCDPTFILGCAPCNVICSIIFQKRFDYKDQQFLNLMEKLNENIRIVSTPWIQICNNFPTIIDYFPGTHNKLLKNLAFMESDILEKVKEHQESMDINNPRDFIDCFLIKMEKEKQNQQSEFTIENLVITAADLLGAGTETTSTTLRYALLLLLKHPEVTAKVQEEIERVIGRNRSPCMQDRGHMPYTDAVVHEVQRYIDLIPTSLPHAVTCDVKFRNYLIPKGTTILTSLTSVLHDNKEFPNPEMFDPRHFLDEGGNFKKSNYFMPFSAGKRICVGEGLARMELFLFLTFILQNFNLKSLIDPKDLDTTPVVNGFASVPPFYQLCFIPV
Sequence of Voltage-gated inwardly rectifying potassium channel KCNH2 (Homo sapiens) (Q12809 whole entry, looked up): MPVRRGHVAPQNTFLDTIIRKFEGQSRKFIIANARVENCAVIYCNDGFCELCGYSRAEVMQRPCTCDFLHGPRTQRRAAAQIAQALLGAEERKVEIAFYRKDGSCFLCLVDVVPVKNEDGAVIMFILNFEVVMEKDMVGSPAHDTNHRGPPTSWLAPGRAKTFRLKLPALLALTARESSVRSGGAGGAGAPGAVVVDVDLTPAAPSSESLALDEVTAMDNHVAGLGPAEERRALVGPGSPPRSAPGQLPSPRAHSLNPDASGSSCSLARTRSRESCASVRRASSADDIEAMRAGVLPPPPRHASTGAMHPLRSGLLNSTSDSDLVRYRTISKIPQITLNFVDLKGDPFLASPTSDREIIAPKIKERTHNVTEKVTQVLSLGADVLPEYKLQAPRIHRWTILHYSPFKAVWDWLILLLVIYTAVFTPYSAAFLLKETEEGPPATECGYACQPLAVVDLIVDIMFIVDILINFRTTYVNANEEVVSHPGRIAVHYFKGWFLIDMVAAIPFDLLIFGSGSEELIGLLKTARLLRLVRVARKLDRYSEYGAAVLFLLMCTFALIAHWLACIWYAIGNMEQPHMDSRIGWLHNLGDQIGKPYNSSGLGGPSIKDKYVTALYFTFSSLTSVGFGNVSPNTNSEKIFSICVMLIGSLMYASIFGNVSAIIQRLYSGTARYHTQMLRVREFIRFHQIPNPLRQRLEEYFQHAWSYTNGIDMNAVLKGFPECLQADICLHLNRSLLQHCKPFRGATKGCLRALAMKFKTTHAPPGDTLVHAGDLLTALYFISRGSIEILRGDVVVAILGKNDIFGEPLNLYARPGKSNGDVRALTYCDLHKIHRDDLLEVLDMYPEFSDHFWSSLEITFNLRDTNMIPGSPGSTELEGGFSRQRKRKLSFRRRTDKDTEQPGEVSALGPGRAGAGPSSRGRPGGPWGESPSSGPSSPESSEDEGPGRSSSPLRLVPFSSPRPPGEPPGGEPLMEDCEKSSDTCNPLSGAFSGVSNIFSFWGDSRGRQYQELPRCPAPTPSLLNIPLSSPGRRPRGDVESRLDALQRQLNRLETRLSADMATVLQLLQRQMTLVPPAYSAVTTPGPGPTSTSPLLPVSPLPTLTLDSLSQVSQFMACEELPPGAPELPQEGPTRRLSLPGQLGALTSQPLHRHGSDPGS
Sequence of Nuclear receptor subfamily 1 group I member 2 (Homo sapiens) (O75469 whole entry, looked up): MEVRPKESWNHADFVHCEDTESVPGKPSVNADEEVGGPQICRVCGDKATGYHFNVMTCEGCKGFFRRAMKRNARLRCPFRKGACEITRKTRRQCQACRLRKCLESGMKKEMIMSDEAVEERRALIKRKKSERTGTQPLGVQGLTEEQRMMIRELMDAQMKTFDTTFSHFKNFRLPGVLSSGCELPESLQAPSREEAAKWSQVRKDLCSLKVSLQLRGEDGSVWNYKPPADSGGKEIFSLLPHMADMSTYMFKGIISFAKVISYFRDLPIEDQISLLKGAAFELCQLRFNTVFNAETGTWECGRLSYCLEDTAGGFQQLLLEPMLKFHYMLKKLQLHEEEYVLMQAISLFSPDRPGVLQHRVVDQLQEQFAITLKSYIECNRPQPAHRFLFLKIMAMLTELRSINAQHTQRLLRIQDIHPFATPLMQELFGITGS
Sequence of Nuclear receptor subfamily 1 group I member 2 (Rattus norvegicus) (Q9R1A7 whole entry, looked up): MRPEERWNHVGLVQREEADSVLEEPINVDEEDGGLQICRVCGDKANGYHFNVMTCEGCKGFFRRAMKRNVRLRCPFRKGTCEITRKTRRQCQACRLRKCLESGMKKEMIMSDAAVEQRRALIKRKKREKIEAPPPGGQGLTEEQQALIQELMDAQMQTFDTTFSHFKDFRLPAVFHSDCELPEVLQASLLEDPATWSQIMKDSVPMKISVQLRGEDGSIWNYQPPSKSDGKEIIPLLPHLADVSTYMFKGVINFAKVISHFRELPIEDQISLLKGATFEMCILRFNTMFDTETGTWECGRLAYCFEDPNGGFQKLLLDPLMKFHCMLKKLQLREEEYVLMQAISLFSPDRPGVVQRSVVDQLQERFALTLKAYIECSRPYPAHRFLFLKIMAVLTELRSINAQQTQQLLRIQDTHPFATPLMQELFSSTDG

For `C[C@@H](O)[C@H]1C(=O)N2C(C(=O)O)=C(S[C@@H]3CN[C@H](CNS(N)(=O)=O)C3)[C@H](C)[C@H]12`, which outcome [1] is on record?
Its outcome is “inactive”.

What about the Potency [2] of the same compound?
Its Potency is “inactive”.

What about the Potency [3] of the same compound?
Its Potency is “inactive”.

And the Potency [4]?
The Potency was “inactive”.

And the Potency [5]?
Its Potency is “inactive”.

What about the Potency [6] of the same compound?
Its Potency is “inactive”.

What about the Potency [7] of the same compound?
The Potency was 18.8 µM (active).

What about the max activation [8] of the same compound?
The max activation was -2.11%.

What about the Potency [9] of the same compound?
Its Potency is “inactive”.

And the Potency [10]?
The Potency was “inactive”.

And the Potency [11]?
Its Potency is 9.77 µM (active).

And the Potency [12]?
Its Potency is 15.5 µM (active).

What about the Potency [13] of the same compound?
Its Potency is 3.89 µM (active).

With `CC(=O)Nc1ccn(C2COC(COC(=O)c3ccccc3)O2)c(=O)n1` (stereo not drawn) as the compound, how does the outcome [1] read?
The outcome was “inactive”.

And the Potency [2]?
Its Potency is “inactive”.

What about the Potency [3] of the same compound?
Its Potency is “inactive”.

What about the Potency [4] of the same compound?
Its Potency is “inactive”.

And the Potency [5]?
The Potency was “inactive”.

What about the Potency [6] of the same compound?
The Potency was “inactive”.

What about the Potency [7] of the same compound?
Its Potency is “inactive”.

And the Potency [10]?
The Potency was “inactive”.

What about the Potency [11] of the same compound?
The Potency was “inactive”.

What about the Potency [14] of the same compound?
The Potency was 24.5 µM (active).

What about the Potency [15] of the same compound?
The Potency was “inactive”.

And the Potency [13]?
The Potency was “inactive”.

With `O=C1CCCN1CCO` as the compound, how does the outcome [1] read?
Its outcome is “inactive”.

What about the Potency [2] of the same compound?
Its Potency is “inactive”.

What about the Potency [3] of the same compound?
The Potency was “inactive”.

What about the Potency [4] of the same compound?
The Potency was “inactive”.

And the Potency [5]?
The Potency was “inactive”.

What about the Potency [6] of the same compound?
Its Potency is “inactive”.

And the Potency [7]?
Its Potency is “inactive”.

What about the Potency [10] of the same compound?
The Potency was “inactive”.

What about the Potency [11] of the same compound?
The Potency was “inactive”.

And the Potency [12]?
Its Potency is “inactive”.

And the Potency [14]?
The Potency was 39.9 µM (active).

What about the Potency [15] of the same compound?
The Potency was “inactive”.

What about the Potency [13] of the same compound?
The Potency was “inactive”.

For `CC/C=C/CCO`, which outcome [1] is on record?
Its outcome is “inactive”.

And the Potency [2]?
Its Potency is “inactive”.

What about the Potency [3] of the same compound?
The Potency was “inactive”.

What about the Potency [4] of the same compound?
Its Potency is “inactive”.

And the Potency [5]?
Its Potency is “inactive”.

What about the Potency [6] of the same compound?
Its Potency is “inactive”.

What about the Potency [7] of the same compound?
Its Potency is “inactive”.

And the Potency [10]?
The Potency was “inactive”.

And the Potency [11]?
The Potency was “inactive”.

And the Potency [12]?
Its Potency is “inactive”.

What about the Potency [14] of the same compound?
Its Potency is 36.2 µM (active).

What about the Potency [15] of the same compound?
The Potency was “inactive”.

What about the Potency [13] of the same compound?
Its Potency is “inactive”.

With `CCCC(=O)OCc1ccccc1` as the compound, how does the outcome [1] read?
The outcome was “inactive”.

What about the Potency [2] of the same compound?
The Potency was “inactive”.

What about the Potency [3] of the same compound?
The Potency was “inactive”.

What about the Potency [4] of the same compound?
Its Potency is “inactive”.

And the Potency [5]?
Its Potency is “inactive”.

What about the Potency [6] of the same compound?
The Potency was “inactive”.

What about the Potency [7] of the same compound?
Its Potency is “inactive”.

And the Potency [10]?
The Potency was “inactive”.

What about the Potency [11] of the same compound?
The Potency was “inactive”.

And the Potency [12]?
The Potency was “inactive”.

And the Potency [14]?
Its Potency is “inactive”.

What about the Potency [13] of the same compound?
Its Potency is “inactive”.

Which results are given for `OCC(O)c1ccccc1` (stereo not drawn)?
outcome [1]: inactive; Potency [2]: inactive; Potency [3]: inactive; Potency [4]: inactive; Potency [5]: inactive; Potency [6]: inactive; Potency [7]: inactive; Potency [10]: inactive; Potency [11]: inactive; Potency [12]: inactive; Potency [13]: inactive

For `C/C=C1\[C@H]2C=C(C)C[C@]1(N)c1ccc(=O)[nH]c1C2`, which outcome [1] is on record?
The outcome was “inactive”.

And the Potency [2]?
Its Potency is “inactive”.

And the Potency [3]?
The Potency was “inactive”.

What about the Potency [4] of the same compound?
Its Potency is “inactive”.

And the Potency [5]?
The Potency was “inactive”.

What about the Potency [6] of the same compound?
Its Potency is “inactive”.

And the Potency [7]?
The Potency was “inactive”.

And the max activation [8]?
The max activation was -1.47%.

And the Potency [9]?
Its Potency is “inactive”.

What about the Potency [10] of the same compound?
The Potency was “inactive”.

And the Potency [11]?
The Potency was “inactive”.

And the Potency [12]?
Its Potency is “inactive”.

And the Potency [14]?
Its Potency is “inactive”.

What about the Potency [13] of the same compound?
Its Potency is “inactive”.

What does the source list for `CCCC1CCOC(C)S1` (stereo not drawn)?
outcome [1]: inactive; Potency [2]: inactive; Potency [3]: inactive; Potency [4]: inactive; Potency [5]: inactive; Potency [6]: inactive; Potency [7]: inactive; Potency [10]: inactive; Potency [11]: inactive; Potency [12]: inactive; Potency [14]: inactive; Potency [15]: inactive; Potency [13]: inactive

With `CCCCCCCCC(=O)OCC(C)OC(=O)CCCCCCCC` (stereo not drawn) as the compound, how does the outcome [1] read?
The outcome was “inactive”.

What about the Potency [2] of the same compound?
Its Potency is “inactive”.

What about the Potency [3] of the same compound?
Its Potency is “inactive”.

What about the Potency [4] of the same compound?
Its Potency is “inactive”.

And the Potency [5]?
Its Potency is “inactive”.

And the Potency [6]?
Its Potency is “inactive”.

And the Potency [7]?
Its Potency is “inactive”.

What about the Potency [10] of the same compound?
The Potency was “inactive”.

What about the Potency [11] of the same compound?
The Potency was 83.4 µM (active).

And the Potency [12]?
The Potency was 59.1 µM (active).

What about the Potency [15] of the same compound?
The Potency was “inactive”.

What about the Potency [13] of the same compound?
Its Potency is “inactive”.
